{"source": "PubChem BioAssay (Tox21)", "note": "Inconclusive results are not listed. Where a call stands in place of a potency, no number is given. Calls of active or inactive are those of the source. Calls come from the whole dose curve; as a rule, active = well fitted cell-killing curve with a large enough effect in the repeat runs; inconclusive = weak or mixed curves, or effect the other way; inactive = no such curve, though single readings can be large or run the other way. Potency is the fitted concentration of half-maximal effect.", "data": [{"assay": "qHTS assay to identify small molecule agonists of the estrogen receptor alpha (ER-alpha) signaling pathway in the presence of an antagonist - cell viability counter screen (AID 1259386);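 note: cells exposed to compounds for 22 h at 37 °C before the viability read; nearly all actives have a fitted effect of over 30% in size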", "details": "VM7Luc4E2 viability, CellTiter-Fluor fluorescence, 22 h; series mostly up to 92.4 µM", "text": "National Center for Advancing Translational Sciences [NCATS]\nNIH Chemical Genomics Center [NCGC]\nU.S. Environmental Protection Agency [EPA]\nNational Institutes of Environmental Health Sciences [NIEHS]\nNational Toxicology Program [NTP]\nU.S. Food and Drug Administration [FDA]\nEstrogen receptor (ER), a member of nuclear hormone receptor plays an important role in development, metabolic homeostasis and reproduction. Two subtypes of ER, ER-alpha and ER-beta, have similar expression patterns with some uniqueness in both types. Endocrine disrupting chemicals (EDCs) and their interactions with steroid hormone receptors like ER causes disruption of normal endocrine function. Therefore, it is important to understand the effect of environmental chemicals in ER signaling pathway. For identifying ER agonists, VM7Luc4E2 cell line has been used in the current assay.\nVM7Luc4E2 cell line (provided by Denison MS, University of California) endogenously expresses full-length ER-alpha and is stably transfected with a plasmid containing four estrogen responsive elements (ERE) upstream of a luciferase reporter gene. This current screening for measuring luciferase reporter gene activity using VM7Luc4E2 cells against Tox21 10K library collection is a confirmation study on agonist mode screening in presence of ER-antagonist (ICI-182,780) at 10.0nM final concentration. The cytotoxicity of the compounds was tested in parallel by measuring the cell viability using CellTiter-Fluor assay system (Promega, Madison, WI) in the same wells.\nTox21 Assay Protocol Summary:\nVM7Luc4E2 cells were cultured in phenol red free assay medium containing 10% charcoal stripped FBS for 5 days prior to the assay. The cells were dispensed at 4,000 cells in 4uL of assay medium per well into white wall/solid-bottom 1536-well plates (Corning Life Sciences, Corning, NY) using a Multidrop Combi (Thermo Fisher Scientific Inc., Waltham, MA) dispenser. After the assay plates were incubated at 37C and 5% CO2 for 24hr, 1uL of 10.0nM (final concentration) ICI-182,780 or assay buffer was added using two separate tips of Flying Reagent Dispenser (FRD, Aurora Discovery, San Diego, CA). Then 23nL of compounds dissolved in DMSO at 15 concentrations and positive controls or DMSO only was transferred to the assay plates by a Pintool station (Wako, San Diego, CA). The assay plates were incubated at 37C and 5% CO2 for 22hr. After 21hr incubation at 37C, 1uL/well CellTiter-Fluor reagent (Promega Corporation, Madison, WI) was added to each well using FRD and after 1hr incubation at 37C and 5% CO2, the fluorescence signal was measured on ViewLux plate reader (PerkinElmer, Shelton, CT).", "values": [{"smiles": "Clc1cc(Cl)nc(Cl)n1", "Potency": "inactive"}, {"smiles": "O=C(/C=C/c1ccccc1)OCCc1ccccc1", "Potency": "inactive"}, {"smiles": "O=C1CCCCCCCCCCOCCCCO1", "Potency": "inactive"}, {"smiles": "NCCNCCO", "Potency": "inactive"}, {"smiles": "CC1=Nc2ccc3ccccc3c2C1(C)C", "Potency": "inactive"}, {"smiles": "CC(=O)[C@H]1[C@H](C#N)C[C@H]2[C@@H]3CC=C4C[C@@H](O)CC[C@]4(C)[C@H]3CC[C@@]21C", "Potency": "inactive"}, {"smiles": "O=C1Cc2cc(Cl)ccc2N1", "Potency": "inactive"}, {"smiles": "CCC1(CO)COCOC1", "Potency": "inactive"}, {"smiles": "COc1ccccc1N1CCN(CCCCNC(=O)c2ccc(-c3ccc(C(C)=O)cc3)cc2)CC1", "Potency": "inactive"}, {"smiles": "Oc1cccc(Nc2ccccc2)c1", "Potency": "inactive"}, {"smiles": "CC=C(Cl)Cl", "Potency": "inactive"}, {"smiles": "Cc1cscn1", "Potency": "inactive"}, {"smiles": "Cc1ccc(OC(=O)c2ccccc2O)cc1", "Potency": "inactive"}, {"smiles": "CC1(C)[C@H](C(=O)O)N2C(=O)C[C@H]2S1(=O)=O", "Potency": "inactive"}, {"smiles": "CS(=O)(=O)c1ccc(-c2cn3ccccc3n2)cc1", "Potency": "inactive"}, {"smiles": "O=c1[nH]c2ccc(Cl)cc2o1", "Potency": "inactive"}, {"smiles": "O=C1c2ccccc2C(=O)C1c1ccc(Br)cc1", "Potency": "inactive"}, {"smiles": "CC[N+](CC)(CCNC(=O)C(=O)NCC[N+](CC)(CC)Cc1ccccc1Cl)Cc1ccccc1Cl", "Potency": "inactive"}, {"smiles": "O=C(O)c1ccc(OCCCOc2ccc(C(=O)O)cc2)cc1", "Potency": "inactive"}, {"smiles": "NC1[C@H]2CN(c3nc4c(cc3F)c(=O)c(C(=O)O)cn4-c3ccc(F)cc3F)C[C@@H]12", "note": "(stereo not given in full)", "Potency": "inactive"}, {"smiles": "Cc1[nH]cnc1CN1CCc2c(c3ccccc3n2C)C1=O", "Potency": "inactive"}, {"smiles": "C=C/C(C)=C/C/C=C(\\C)CCC=C(C)C", "Potency": "inactive"}, {"smiles": "Nc1ncnc2c1ncn2[C@H]1CC[C@@H](CO)O1", "Potency": "inactive"}, {"smiles": "Oc1cccc(O)c1O", "Potency": "68 µM (active)"}, {"smiles": "Cc1cc(O)c(C)c(C)c1O", "Potency": "inactive"}, {"smiles": "CCOC(=O)C1=C(C)NC(C)=C(C(=O)OC)C1c1cccc(Cl)c1Cl", "note": "(stereo not given)", "Potency": "inactive"}, {"smiles": "CCCCCCCCCCC(=O)O", "Potency": "inactive"}, {"smiles": "C/C=C\\C/C=C/CCCCCCCCOC(C)=O", "Potency": "inactive"}, {"smiles": "CN1CCCC(n2nc(Cc3ccc(Cl)cc3)c3ccccc3c2=O)CC1", "note": "(stereo not given)", "Potency": "11.9 µM (active)"}, {"smiles": "C=C(C)C(=O)OCCOCCOC(=O)C(=C)C", "Potency": "inactive"}, {"smiles": "C=CC(=O)OCC1CC2CC1C1CCC(COC(=O)C=C)C21", "note": "(stereo not given)", "Potency": "inactive"}, {"smiles": "Brc1cc2ccccc2c2ccccc12", "Potency": "inactive"}, {"smiles": "C/C=C/C=C/C=O", "Potency": "inactive"}, {"smiles": "CCCCC(CC)CN", "note": "(stereo not given)", "Potency": "inactive"}, {"smiles": "CC(C)=CCC1C(=O)N(c2ccccc2)N(c2ccccc2)C1=O", "Potency": "inactive"}, {"smiles": "NC(=O)c1ccncc1", "Potency": "inactive"}, {"smiles": "C=C1C[C@@]23CC[C@H]4[C@@](C)(CCC[C@@]4(C)C(=O)O[C@@H]4O[C@H](CO)[C@@H](O)[C@H](O)[C@H]4O)[C@@H]2CC[C@]1(O[C@@H]1O[C@H](CO)[C@@H](O)[C@H](O[C@@H]2O[C@H](CO)[C@@H](O)[C@H](O)[C@H]2O)[C@H]1O[C@@H]1O[C@H](CO)[C@@H](O)[C@H](O)[C@H]1O)C3", "Potency": "inactive"}, {"smiles": "C=CC(=O)[O-].C=CC(=O)[O-].[Zn+2]", "Potency": "inactive"}, {"smiles": "O[C@@H]1CO[C@H]2[C@@H]1OC[C@@H]2O", "Potency": "inactive"}, {"smiles": "O=C1c2ccccc2C(=O)c2c(O)c(O)cc(O)c21", "Potency": "30.6 µM (active)"}]}]}
